Only some compounds are listed: those with a hit (about 2.4% of all), similar ones and a draw of the others.
SENP7 inh – SENP7 protease inhibitors, primary screen, biochemical, luminescence, uHTS; recombinant SENP7, Z-RLRGG-aminoluciferin luminescence, 40 min; inhibition, % at 5 µM; actives 1.5% (n = 330,000); AID 434973, 2010;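 active means inhibition above about 50% at the single test dose, limit read from the data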;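 further: plate controls were DMSO with enzyme for no effect and no enzyme buffer wells for full effect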
SENP8 block-1 – human SENP8 protease inhibitors, primary screen, biochemical, fluorescence, Nedd8 protein substrate, uHTS. AID 602440, 2012. actives 0.64% (n = 360,000). Sentrin-specific protease 8 (Homo sapiens), Q96LD8. inhibition, % at 20 µM. recombinant SENP8; in the data active means inhibition mostly above about 40%, no sharp cut-off; inactive means mostly below about 27%
SENP8 block-2 – SENP8 protease inhibitors, primary screen, biochemical, luminescence; inhibition, % at 10 µM; AID 2540, 2010; actives 1.2% (n = 330,000); Sentrin-specific protease 8 (Homo sapiens), Q96LD8; purified SENP8, Z-RLRGG-aminoluciferin cleavage; in the data active means inhibition above about 50%
SENP6 inh – SENP6 protease inhibitors, primary screen, biochemical, luminescence, uHTS | Sentrin-specific protease 6 (Homo sapiens), Q9GZR1 | Recombinant SENP6 catalytic domain, aminoluciferin luminescence | inhibition, % at 10 µM | actives 1.8% (n = 330,000) | AID 2599, 2010;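 active means inhibition above about 50% at the single tested dose, limit read from the data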;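 further: plate controls were DMSO wells with enzyme for no effect and DMSO wells lacking enzyme for full effect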
Target sequence (Q9GZR1 628-1112 limits assumed): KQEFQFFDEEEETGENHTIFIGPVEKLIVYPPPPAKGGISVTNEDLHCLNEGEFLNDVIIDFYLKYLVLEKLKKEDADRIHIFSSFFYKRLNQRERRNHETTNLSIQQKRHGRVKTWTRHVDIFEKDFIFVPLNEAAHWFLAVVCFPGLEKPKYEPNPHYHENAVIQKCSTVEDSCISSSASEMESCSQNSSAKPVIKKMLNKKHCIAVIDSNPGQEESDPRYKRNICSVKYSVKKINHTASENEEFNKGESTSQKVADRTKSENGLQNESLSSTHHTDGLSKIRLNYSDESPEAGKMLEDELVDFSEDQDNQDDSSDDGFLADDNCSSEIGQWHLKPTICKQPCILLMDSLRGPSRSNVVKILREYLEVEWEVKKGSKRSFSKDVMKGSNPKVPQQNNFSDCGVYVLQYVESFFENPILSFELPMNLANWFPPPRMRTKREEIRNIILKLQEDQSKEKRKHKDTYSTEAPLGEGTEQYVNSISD
Platelet DG rel – inhibitors of platelet dense granule secretion, primary screen, cell-based, MLPCN, human platelets | human platelet-rich plasma, SFLLRN dense granule ATP release, luminescence | inhibition, %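 (compounds screened at 7.5 µM in platelet-rich plasma)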 | actives 0.22% (n = 300,000) | AID 1663, 2009;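 active means mean replicate score, as percent of positive control, at or above 50; inconclusive means mean below 50 but at least one replicate at or above 50; inactive means mean and every replicate below 50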
Numbers without * were called inactive; i = inactive; u = inconclusive; x = no result shown.

SMILES | SENP7 inh | SENP8 block-1 | SENP8 block-2 | SENP6 inh | Platelet DG rel
CCN1CCN(c2nc(N)c([N+](=O)[O-])c(Nc3cccc(C)c3)n2)CC1 | -7 | 19 | -8 | -9 | -49
COc1ccc(NCc2ccc([N+](=O)[O-])s2)cc1 | 5 | 30 | -1 | 20 | -2
CN(C)c1ccc2nc3ccc(=[N+](C)C)cc-3sc2c1 | 16 | 66* | 34 | 32 | 12
CCCCN1CCCCC1(C)C(=O)NCc1cccc(OC)c1 (configuration not stated) | x | 10 | x | x | x
CN(CCCC(=O)N1CCN(c2ncccn2)CC1)S(=O)(=O)c1ccc(F)cc1 | 0 | -12 | -10 | 0 | x
Cn1cc([C@]2(O)C(=O)Nc3cccc(Cl)c32)c2ccccc21 | x | 15 | x | x | x
CC1(C)Cc2c(sc3nc(NCCN4CCOCC4)n4ncnc4c23)CO1 | 5 | -20 | -1 | -14 | 52*
O=c1c(N2CCOCC2)coc2ccccc12 | 0 | -1 | -2 | -6 | -2
O=C1C(Cl)=C(NS(=O)(=O)c2ccc([N+](=O)[O-])cc2)C(=O)c2ccccc21 | 16 | 53* | 11 | 12 | 4
Cc1cccc(-c2cc3nc(C)cc(N4CC(C)CC(C)C4)n3n2)c1 (configuration not stated) | -9 | -221 | -6 | -15 | x
O=[N+]([O-])c1cc(/C=N/N2CCN(C3c4ccccc4-c4ccccc43)CC2)ccc1Cl | 2 | 47* | 2 | 6 | 6
CC(OC(=O)c1cccc(-n2cnnn2)c1)c1nc2ccccc2c(=O)[nH]1 (configuration not stated) | -13 | -2 | -7 | -21 | x
Nc1cccc(C(=O)OCC(=O)c2ccccc2)c1 | 70* | 10 | 55* | 68* | 10
COc1ccc(CC(=O)N2CCN(c3ccc(C4=NNC(=O)CC4C)cc3)CC2)cc1 (configuration not stated) | -7 | i | -2 | -1 | 67*
O=C(Cc1csc(N2CCOCC2)n1)N/N=C/c1ccc(O)c(O)c1O | x | 59* | x | x | 2
Cc1ccc(S(=O)(=O)/N=C2\C=C(NS(=O)(=O)c3ccccc3)C(=O)c3ccccc32)cc1 | x | 74* | x | x | x
Oc1c(C=Nc2ccc(Cl)cn2)sc2ccccc12 | 57* | -110 | 28 | 66* | 35
Cn1nc(-c2ccc(Cl)cc2)nc2c(=O)n(C)c(=O)nc1-2 | 98* | x | 98* | 98* | 8
CCOC(=O)CNC(=O)c1sc(NC(=O)c2cccc(F)c2)nc1C | 6 | -74 | 2 | 33 | -3
Cc1[nH]n(-c2ccccc2)c(=O)c1C(c1ccc(C(=O)O)cc1)c1c(C)[nH]n(-c2ccccc2)c1=O | 18 | 71* | -3 | 26 | 8
O=C(CC1Nc2ccccc2NC1=O)c1ccccc1 (configuration not stated) | 20 | x | 59* | 72* | -62
Cn1cccc1/C=C1\SC(=S)N(NC(=O)c2ccccc2)C1=O | x | 32 | x | x | x
COc1ccc(CC(=O)Nc2cc(S(C)(=O)=O)ccc2Cl)cc1S(=O)(=O)N1CCOCC1 | x | 4 | x | x | x
CCc1noc(C)c1C(=O)NNC(=O)COc1cc(C)ccc1C | 11 | 7 | 0 | -2 | x
CC(C)C(=O)Nc1cccc(-c2nc3ccccc3o2)c1 | -1 | -15 | 4 | -2 | 1
SMILES | SENP7 inh | SENP8 block-1 | SENP8 block-2 | SENP6 inh | Platelet DG rel
COc1ccc(/C=N/Nc2cc(OC)ncn2)cc1 | x | 10 | x | x | 52*
COc1ccc(OC)c(-n2nnnc2SCC(=O)Nc2ccc3c(c2)OCCO3)c1 | 8 | 17 | 7 | -6 | -4
O=C(Cn1cc(SCc2cccc(Cl)c2)c2ccccc21)N1CCOCC1 | 55* | 12 | 47 | -15 | -47
O=C(Nc1cccnc1)c1ccc(F)cc1 | 0 | 20 | -9 | -2 | 7
Cc1ccc(CN2C(=O)CSC(C)C2=O)cc1 (configuration not stated) | -3 | 8 | -6 | -21 | -2
Cc1nc(NC(=O)c2ccccc2)sc1-c1csc(Nc2ccc(Cl)cc2)n1 | 25 | x | 42 | 51* | 4
O=C(O)CCCNc1cc(N2CCN(C(=O)c3ccco3)CC2)c2noc3c2c1C(=O)c1ccccc1-3 | 15 | 77* | 24 | 38 | 3
CCOc1cc(CNc2ccc(O)cc2)ccc1OCc1ccc(Cl)cc1Cl | 72* | 75* | -6 | -3 | -1
COc1ccccc1C1N=C(c2ccccc2C)NO1 (configuration not stated) | 78* | 25 | 75* | 83* | 2
O=C1C=C(NCCc2cc(Br)c(O)c(Br)c2)C(=O)c2ncccc21 | x | 116* | x | x | x
COC(=O)c1ccc(NC(=O)c2cccc(C)c2[N+](=O)[O-])cc1 | -2 | 14 | -13 | -10 | 3
Cc1nc2ccccc2c(=O)n1/N=C/c1ccc(O)c(O)c1O | 9 | 69* | 5 | 19 | 6
Nc1cc(C(=O)O)c(N)c2c1C(=O)c1ccccc1C2=O | 11 | 51* | 23 | 59* | 2
CC1Cc2cc(/C(O)=C3/C(=O)C(=O)N(CCCn4ccnc4)C3c3cccc([N+](=O)[O-])c3)ccc2O1 (configuration not stated) | 0 | 18 | -2 | 2 | 2
CC(=O)Nc1ccc(N/C=C/C(=O)c2ccc(Br)cc2)cc1 | 2 | -44 | -10 | 6 | -6
O=C(Nc1ccc2nn(-c3ccccc3)nc2c1)c1cccnc1 | 2 | -138 | -13 | -22 | x
C[C@]12CC[C@@H]3c4cc(O)c(O)cc4CC[C@H]3[C@@H]1CC[C@@H]2O | 11 | 41* | -4 | 1 | -3
COc1ccc(/C=C(\C#N)c2nc3ccccc3[nH]2)cc1O | 43 | -169 | 38 | 57* | 4
COc1cc(/C=C(\C#N)c2nc3ccccc3[nH]2)cc(OC)c1O | x | -218 | x | x | 2
O=c1c(-c2ccc(Br)cc2)coc2c(CN3CCOCC3)c(O)ccc12 | 30 | -396 | 0 | 13 | -10
O=C(NCc1cccnc1)OC1CC2CC1[C@H]1CCCCN1C2=O (some centres not stated) | x | 17 | x | x | x
CC(=O)N(Cc1ccc(F)cc1)C1=C(NCCc2ccccc2)C(=O)c2ccccc2C1=O | 30 | 76* | 31 | 48 | 2
COC(=O)Nc1nnc(-c2ccccc2OC)s1 | 67* | -168 | 33 | 42 | -8

Bioassay records from PubChem.
